Inconclusive results are not listed. Entries that show only a call come without a potency. Activity calls are given as the source filed them. Calls come from the whole dose curve; as a rule, active = well fitted curve in the direction sought with a large enough effect; inconclusive = small, poorly fitted or top-dose-only effect, or another doubt; inactive = no such curve, though single readings can be large; an effect the other way counts as inactive or inconclusive.
Assays:
[1] = tested on: Zika virus NS2B-NS3 protease (unlinked); experiment: Optimization of GU AMC qHTS for Zika virus inhibitors: Unlinked NS2B-NS3 protease assay (AID 1347151); details: recombinant ZIKV NS2B-NS3 protease, fluorogenic AMC substrate; series mostly up to 52.5 µM; note: nearly all actives have a fitted effect of over 80% in size; note: potency is the fitted concentration of half-maximal effect
In short: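 Noncovalent NS2B hydrophilic domain–NS3 protease complex (25 nM final) in 10 mM Tris-HCl pH 8.0, 0.01% Tween 20; AMC substrate, room temperature 15 min (~20% conversion); fluorescence change normalized, 4-parameter Hill fit.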

[2] = tested on: Zika virus NS2B-NS3 protease; experiment: Primary screen GU AMC qHTS for Zika virus inhibitors (AID 1347154); details: Zika NS2B-NS3 unlinked protease, AMC fluorogenic substrate; series mostly up to 54.1 µM; note: nearly all actives have a fitted effect of over 70% in size
In short: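 Fluorogenic AMC-substrate cleavage by noncovalent NS2B-NS3 protease complex (25 nM, pH 8.0 Tris buffer with Tween 20) followed for 15 minutes at room temperature (~20% conversion). Percent inhibition from ex340/em450 signal change, fitted by 4-parameter Hill equation.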

[3] = Confirmatory screen GU Rhodamine qHTS for Zika virus inhibitors qHTS (AID 1347157); details: purified enzyme assay, Rhodamine110 substrate fluorescence, 15 min; series mostly up to 114 µM; note: nearly all actives have a fitted effect of over 70% in size; note: potency is the fitted concentration of half-maximal effect
In short: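 In dose–response format, inhibition of unlinked protease (25 nM) was measured with 1.5 microM bis-peptide Rhodamine110 substrate. Aprotinin served as the intraplate control.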

[4] = ZIKV-mCherry secondary qHTS for Zika virus inhibitors (AID 1347158); details: Vero cells, ZIKV-mCherry infection imaging, 48-72 h; series mostly up to 32.6 µM; note: potency is the fitted concentration of half-maximal effect
In short: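 Compounds were tested in Vero monkey kidney cells infected with recombinant mCherry-expressing Zika virus at MOI 1 for 48-72 h at 37 °C. Fixed cells were nuclear-stained and imaged, and infection rate was taken as the fraction of mCherry-positive cells.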

Cc1cccc(-c2[nH]c(C(C)(C)C)nc2-c2ccc3nccnc3c2)n1
Potency [1]: inactive | Potency [2]: inactive

O=C1CCc2cc(OCCCCc3nnnn3C3CCCCC3)ccc2N1
Potency [1]: inactive | Potency [2]: inactive

COc1ccc2c3n(c(=NC(=O)c4cccnc4)nc2c1OC)CCN3
Potency [2]: inactive

CCCC(CCC)C(=O)O
Potency [1]: inactive | Potency [2]: inactive

CC(C)(C)NCC(O)c1ccc(O)c(CO)c1 (stereo not drawn)
Potency [1]: inactive | Potency [2]: inactive

O=C(C=Cc1ccc(/C=C/C(=O)Nc2ccc(C3=NCCN3)cc2)cc1)Nc1ccc(C2=NCCN2)cc1
Potency [2]: inactive

CNC(=O)c1ccc(N2C(=S)N(c3ccc(C#N)c(C(F)(F)F)c3)C(=O)C2(C)C)cc1F
Potency [2]: inactive

CCn1c(-c2nonc2N)nc2cnc(Oc3cccc(NC(=O)c4ccc(OCCN5CCOCC5)cc4)c3)cc21
Potency [2]: inactive

O=C(O)COCCN1CCN(C(c2ccccc2)c2ccc(Cl)cc2)CC1 (stereo not drawn)
Potency [1]: inactive | Potency [2]: inactive

COc1ccc([C@@H]2CC(=O)c3c(O)cc(O[C@@H]4O[C@H](CO[C@@H]5O[C@@H](C)[C@H](O)[C@@H](O)[C@@H]5O)[C@@H](O)[C@H](O)[C@@H]4O)cc3O2)cc1O
Potency [2]: inactive

C[C@@H]1CN(Cc2ccc(F)cc2)[C@@H](C)CN1C(=O)c1cc2c(C(=O)C(=O)N(C)C)cn(C)c2cc1Cl
Potency [2]: inactive

NS(=O)(=O)c1cc2c(cc1Cl)NC=NS2(=O)=O
Potency [1]: inactive | Potency [2]: inactive

Cc1cc(C=c2sc3nc4ccccc4n3c2=O)c(C)n1-c1ccccc1
Potency [2]: inactive

O=C1CCCC2=C1C(c1[nH]ncc1Cl)N=C(Nc1nc3ccccc3o1)N2 (stereo not drawn)
Potency [2]: inactive

NC(=O)C1CCCc2c1[nH]c1ccc(Cl)cc21 (stereo not drawn)
Potency [2]: inactive

O=C(O)[C@@H](c1ccc(OCc2ccc3ccccc3n2)cc1)C1CCCC1
Potency [2]: inactive

O=C(O)CCc1ccc(NCc2cccc(Oc3ccccc3)c2)cc1
Potency [1]: inactive | Potency [2]: inactive

CNC(=O)c1ccc(C)c(-n2c(C)cc(OCc3ccc(F)cc3F)c(Br)c2=O)c1
Potency [2]: inactive

O=C(Nc1ccc(F)c(C(F)(F)F)c1)Nc1nnc(-c2ccncc2)s1
Potency [2]: inactive

CC(C)(C)OC(=O)CN(Cc1ccc(Cl)cc1)Cc1ccc([N+](=O)[O-])s1
Potency [2]: inactive

c1ccc([C@H]2CN3CCSC3=N2)cc1
Potency [1]: inactive | Potency [2]: inactive

Cc1cc2c(C(C)C)c(O)c(O)c(C=O)c2c(O)c1-c1c(C)cc2c(C(C)C)c(O)c(O)c(C=O)c2c1O
Potency [1]: 0.377 µM (active) | Potency [3]: 2.51 µM (active) | Potency [4]: 2.51 µM (active)

CCc1cncnc1N1CCN(Cc2nc3ccc(C(F)(F)F)cc3[nH]2)CC1
Potency [1]: inactive | Potency [2]: inactive

CN(C(=O)c1ccc(F)cc1C(F)(F)F)C1CCN(c2nnc(-c3ccnn3C)c3ccccc23)CC1
Potency [2]: inactive

C[C@]12CC[C@H](O)CC1=CC[C@@H]1[C@H]2CC[C@]2(C)C(c3cccnc3)=CC[C@H]12
Potency [2]: inactive

O=c1[nH]cnc2[nH]ncc12
Potency [1]: inactive | Potency [2]: inactive

Cn1c(=O)c(F)c(Nc2ccc(I)cc2F)c2c(=O)n(C[C@@H](O)CO)cnc21
Potency [2]: inactive

COCCNCCCn1c(C(=O)CF)c(-c2ccc(C)cc2)c2c(N)ncnc21
Potency [2]: inactive

Cc1cc(-c2ccc(CC(=O)Nc3ccc(-c4cccnc4)cc3)cc2)ccn1
Potency [2]: inactive

COc1cc2c(cc1OC)CN(CCc1ccc(NC(=O)c3cccc4c(=O)c5cccc(OC)c5[nH]c34)cc1)CC2
Potency [3]: 44.1 µM (active)

OCCn1cc(-c2cnc3nnn(Cc4ccc5ncccc5c4)c3n2)cn1
Potency [3]: inactive
